93 compounds from PubChem BioAssay AID1529 (NMMLSC, 2009) can be followed below.

Structures are written as SMILES. Hit rate of the full screen: of about 290,000 compounds, about 4,200 (1.4%) were called active. Shown is part of a subset that was picked to be rich in actives. A number with no mark means an inactive call.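 Rule for the calls: active = binding response more than 3 SD above or below the average of its plate-row segment, actives on both sides; inconclusive = wells at one plate position flagged as instrument error; inactive = the rest.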

For this experiment, the target named is Mitogen-activated protein kinase kinase kinase 3 (Homo sapiens) (UniProt Q99759). Description: compounds raising or lowering MEK5 association with MEKK3 PB1 – biochemical, wildtype MEKK3, multiplex bead flow cytometry, Alexa488-MEK5, primary screen (AID 1529).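 Note: Alexa488 bead fluorescence after subtracting the streptavidin-only scavenger bead signal.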 The note with it: bead-based flow cytometry, Alexa488-MEK5 binding to MEKK3; at 10 µM; actives lie on both sides; 0 = blocked by unlabeled MEK5, 100 = vehicle. (In general: A flow cytometer gives signals particle by particle.)
Sequence of Mitogen-activated protein kinase kinase kinase 3 (Homo sapiens) (Q99759 whole entry, looked up): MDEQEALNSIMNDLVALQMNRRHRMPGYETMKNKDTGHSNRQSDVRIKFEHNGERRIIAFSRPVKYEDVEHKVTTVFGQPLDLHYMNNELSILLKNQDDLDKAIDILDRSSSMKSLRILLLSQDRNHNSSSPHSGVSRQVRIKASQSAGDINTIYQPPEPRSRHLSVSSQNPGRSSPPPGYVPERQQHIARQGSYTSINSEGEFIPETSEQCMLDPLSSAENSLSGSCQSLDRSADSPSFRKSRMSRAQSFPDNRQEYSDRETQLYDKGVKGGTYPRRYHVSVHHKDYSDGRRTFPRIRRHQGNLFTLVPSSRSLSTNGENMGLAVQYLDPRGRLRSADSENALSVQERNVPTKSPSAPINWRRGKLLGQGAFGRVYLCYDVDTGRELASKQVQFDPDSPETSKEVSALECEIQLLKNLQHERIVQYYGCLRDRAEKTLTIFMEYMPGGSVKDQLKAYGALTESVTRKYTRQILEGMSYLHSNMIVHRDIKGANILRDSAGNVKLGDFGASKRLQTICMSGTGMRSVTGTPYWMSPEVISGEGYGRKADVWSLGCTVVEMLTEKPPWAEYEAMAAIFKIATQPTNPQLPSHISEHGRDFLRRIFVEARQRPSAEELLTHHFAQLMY
As to `O=C(O)CC(Cc1ccccc1)C(=O)Nc1ccc([N+](=O)[O-])cc1` (stereo not drawn), the binding response (% of control) was 128% (active). As for `COc1ccccc1CC(=O)Nc1ccc(F)cc1F`, the binding response (% of control) is 106%.

`COc1ccc(CNC(=O)C2CCN(S(=O)(=O)c3ccc(SC)cc3)CC2)cc1`: the binding response (% of control) is 101%. Then `COc1cc(OC)cc(C(=O)OCC(=O)Nc2sccc2C(N)=O)c1`, with 97%. In the case of `CCC(C)NC(=O)C1c2ccccc2Oc2ccccc21` (stereo not drawn) it was 71%; in that of `CCc1ccc(NC(=O)Cn2nnc(C(=O)NCc3ccc(OC)cc3)c2N)cc1`, 101%; in that of `O=C(Cn1cc(/C=N/NC(=O)c2cccc(C(F)(F)F)c2)c2ccccc21)Nc1ccc(F)cc1`, 103%. Consider `O=c1[nH]c(=S)[nH]c2[nH]c(=S)[nH]c12`, for which the binding response (% of control) was 48% [inhibitor] (active). As to `O=C(Nc1ccc(O)cc1)c1ccc(NC(=O)c2ccco2)cc1`, the binding response (% of control) is 101%. Then `COc1cccc2sc(N(CCCN(C)C)C(=O)C(c3ccccc3)c3ccccc3)nc12`, with 111%. In the case of `Cc1ccc(Nc2nc(CSc3nnc(-c4ccncc4)n3-c3ccccc3C)cs2)cc1` it was 138% (active); in that of `COc1ccc(S(=O)(=O)N(C)CC(=O)N2CCCC2)cc1`, 101%. Take `O=S(=O)(c1ccccc1)N(Cc1cccc(F)c1)c1ccccc1`: the binding response (% of control) was 99%.

As for `COc1cc(-c2nnc(Cn3cc(C(F)(F)F)ccc3=O)o2)cc(OC)c1OC`, the binding response (% of control) was 2% [inhibitor] (active).

Turning to `CN(CCC1CCOCC1)Cc1cn[nH]c1-c1ccc(-c2ccccc2)cc1`, the binding response (% of control) is 109%. In the case of `Cc1nnc(SCc2cccc(Cl)c2)n(N)c1=O` it was 98%; in that of `Cc1ccc(NC(=O)COc2ccc(/C=C3/NC(=O)NC3=O)cc2)cc1`, 99%; in that of `COC(=O)CCNC(=O)c1ccc2[nH]c(C)c(C)c2c1`, 102%. For `CCOC(=O)c1sc2nc(C)nc(Nc3ccc(OC)c(OC)c3)c2c1C`, the binding response (% of control) was 101%. Then `CCOC(=O)/C=c1\s/c(=C\c2ccc(C#N)cc2)c(=O)n1CC(=O)Nc1cccc(C)c1C`, with 102%; and `NC(=O)c1c(NC(=O)c2ccccc2)sc2c1CCCC2`, with 102%.

For the compound `Cc1c(C(=O)N2CCCC2)c(S(=O)(=O)NCC(C)c2ccccc2)c(C)n1C` (stereo not drawn), the binding response (% of control) was 101%.

For the compound `O=C(NCc1ccco1)c1ccc(Cn2c(=O)c3sccc3n(Cc3ccc(F)cc3)c2=O)cc1`, the binding response (% of control) is 115%. In the case of `CC(=O)Nc1ccc(-c2csc(NC(=O)Nc3ccccc3)n2)cc1` it was 101%; in that of `COc1cccc(CNC(=O)CCC2CCCN(C(=O)c3ccc(F)c(Cl)c3)C2)c1` (stereo not drawn), 99%. Then `Cc1ccc(C(=O)NC(=S)Nc2ccc3[nH]c(=O)[nH]c3c2)cc1C`, with 145% (active). Then `CCCCc1ccc(NC(=S)NCCCN2CCOCC2)cc1`, with 93%; and `CCCCC1(C(=O)OCC)NC(c2ccc(O)cc2)C2C(=O)N(c3ccccc3)C(=O)C21` (stereo not drawn), with 104%; and `C=CCOc1ccc(/C=C2/C(=O)ON=C2C)cc1OCC`, with 104%.

Take `COCCOC(=O)C1=C(C)Nc2nc(C)nn2C1c1ccccc1` (stereo not drawn): the binding response (% of control) was 97%. Then `Cc1cc(C)nc(-n2ncc3c2CC(c2ccc(C(C)C)cc2)CC3=O)n1` (stereo not drawn), with 148% (active). Then `CCN1/C(=C/c2ccc3ccc(C)cc3[n+]2CC)Sc2ccccc21`, with 95%. Then `Cc1cc(=O)cc(C)n1-c1ccc(Cl)c(Cl)c1`, with 96%; and `COc1ccc(CN(C)C(=O)Cc2ccsc2)c(OC)c1OC`, with 103%; and `CNC(=O)/C(=C\C=C\c1ccccc1)NC(=O)c1ccc([N+](=O)[O-])cc1`, with 73% [inhibitor] (active). With `COc1cccc(NC(=S)NCc2ccccn2)c1`, the binding response (% of control) was 143% (active). With `CN(CCNC(=O)c1cc2c(-c3ccccc3F)nn(C)c2s1)C1CCCCC1`, the binding response (% of control) is 108%.

As to `CC(C)(C)NC(=O)/C(=C/c1cccnc1)NC(=O)c1ccco1`, the binding response (% of control) is 101%. With `O=C(CCCCCn1c(=S)[nH]c2ccsc2c1=O)NC1CCCCC1`, the binding response (% of control) was 102%. In the case of `Cc1nonc1C1CCCN1Cc1nc(-c2ccc(F)cc2F)oc1C` (stereo not drawn) it was 85%; in that of `C=CCSc1nnc(N2C(=O)C(O)=C(C(=O)c3ccco3)C2c2ccc(F)cc2)s1` (stereo not drawn), 101%; in that of `COC(=O)c1cc(NC(=O)c2cccnc2)ccc1N1CCOCC1`, 102%.

`COc1ccc(C#Cc2c(-c3ccc(OC)cc3)oc3ccc(-c4ccc5c(c4)OCO5)cc23)cc1`: the binding response (% of control) was 95%. In the case of `CC(C)(C)NC(=O)Cn1cnc([N+](=O)[O-])n1` it was 1% [inhibitor] (active); in that of `COc1ccc(C(CNC(=O)COc2ccccc2OC)N2CCCCC2)cc1` (stereo not drawn), 100%. On to `Cc1cc(C)cc(NC(=O)CN2C(=O)c3ccccc3C2=O)c1`, for which the binding response (% of control) is 97%. In the case of `CCCOc1ccc(Cl)cc1Nc1nc(NCCO)nc(N2CCCC2)n1`, the binding response (% of control) was 108%. In the case of `CCOc1ccc(C(=O)Nc2cc(OC)ccc2OC)cc1` it was 97%; in that of `COc1ccc(/C=C(\NC(=O)c2ccc(OC)c(OC)c2)C(=O)NCCc2c[nH]c3ccccc23)cc1`, 103%; in that of `COc1ccc(CNc2nnnn2C)cc1`, 51% [inhibitor] (active).

Regarding `Cc1ccc(N2CCN(C3=NC(=O)/C(=C\c4cccs4)S3)CC2)cc1`, the binding response (% of control) was 98%. For the compound `O=C(Cc1c(F)cccc1Cl)N1CCN(C(=O)c2ccco2)CC1`, the binding response (% of control) is 103%. With `CCS(=O)(=O)Nc1ccc(C2=NN(C(C)=O)C(c3cccs3)C2)cc1` (stereo not drawn), the binding response (% of control) was 55%. As to `Cc1cc(C)nc(-n2nc(C)cc2NC(=O)c2ccc(F)cc2F)n1`, the binding response (% of control) is 105%.

Turning to `COc1cccc(OCC(=O)Nc2ccccc2C(N)=O)c1`, the binding response (% of control) was 110%. In the case of `CCOC(=O)c1cc2c(nc1NC(=S)Nc1ccccc1)CC(C)(CC)OC2` (stereo not drawn) it was 128% (active); in that of `C(=N\N1CCN(c2ccccn2)CC1)/C1=C(N2CCOCC2)C(=C/c2ccccc2)/CC1`, 102%. As for `O=C(NNc1c2ccccc2nc2ccccc12)c1cc2ccccc2cc1O`, the binding response (% of control) was 69% [inhibitor] (active). In the case of `NS(=O)(=O)c1ccc2nc(NC(=O)C3=COCCO3)sc2c1` it was 100%. Consider `CC(C)[C@H](NC(=O)N1CCn2c1nc1ccccc12)C(=O)NCCc1ccccc1`, for which the binding response (% of control) was 100%. Regarding `CCc1nnc(NC(=O)c2c(O)c3c([nH]c2=O)CCCC3)s1`, the binding response (% of control) is 105%. In the case of `O=C(c1cccc([N+](=O)[O-])c1)N1CCN(C(=O)c2ccco2)CC1` it was 100%; in that of `COc1ccccc1NC(=S)N1CCN(c2ccc(F)cc2)CC1`, 45% [inhibitor] (active); in that of `COc1ccc(NC(=O)CS(=O)(=O)c2ccccc2)cc1`, 105%. For `O=C(Cn1cc(C(=O)C2CC2)c2ccccc21)Nc1ccccc1Cl`, the binding response (% of control) is 99%. In the case of `CCOc1cccc(OCCCOc2cccc3cccnc23)c1` it was 143% (active); in that of `COc1cccc(CNS(=O)(=O)c2ccc3c(c2)N(C(C)=O)CCS3)c1`, 93%. As for `CC(=O)N(c1ccc2oc(=O)sc2c1)S(=O)(=O)c1ccc(C)cc1`, the binding response (% of control) was 103%.

Take `O=C(O)c1cc(Cl)c(Cl)cc1C(=O)Nc1cccc2ncccc12`: the binding response (% of control) is 128% (active).

As for `CCN(CC)CCOCCOc1ccc(Cl)c2ccccc12`, the binding response (% of control) was 3% [inhibitor] (active).

For the compound `O=C(CSc1n[nH]c(=O)n1-c1ccccc1)Nc1ccccc1C(F)(F)F`, the binding response (% of control) is 102%. In the case of `COc1ccc(NC(=O)NNC(=O)COc2cc(C)c(Cl)c(C)c2)c(OC)c1` it was 105%. Then `COc1nnc(-c2ccc(C)c(S(=O)(=O)N(C)C)c2)c2ccccc12`, with 101%; and `O=C(Cc1cccs1)Nc1cccc(-c2nc3ccccc3[nH]2)c1`, with 107%. For the compound `COc1ccc(CC(=O)Nc2ccc(C(=O)NC(C)(C)C)cc2)cc1`, the binding response (% of control) is 97%. As to `O=C(CN(C(=O)c1csnn1)c1ccc(Br)cc1)NC1CCCC1`, the binding response (% of control) was 101%. In the case of `COc1ccc(C(=O)NCc2nnc(SCCOc3ccccc3)n2C)cc1` it was 102%; in that of `COC(=O)c1sc(C(F)(F)F)c(-c2ccccc2)c1S(=O)(=O)N(C)C`, 106%.

In the case of `O=C(O)c1cc(S(=O)(=O)N(Cc2ccccc2)c2cccc(C(F)(F)F)c2)ccc1Cl`, the binding response (% of control) was 106%. In the case of `COC(=O)c1cc(NC(=O)c2cc(C(C)(C)C)nn2Cc2cccc(C)c2)ccc1N1CCOCC1` it was 134% (active); in that of `CC1(c2ccc3ccccc3c2)NC(=O)NC1=O` (stereo not drawn), 106%; in that of `CCc1ccc(N(CC(=O)Nc2sc3c(c2C(=O)OC)CCCC3)S(C)(=O)=O)cc1`, 92%.

Turning to `CC(C)CC(=O)NC(=S)NCc1ccccc1`, the binding response (% of control) is 141% (active). Consider `COc1ccc(NC(=O)CCCC2CCCCC2)c(OC)c1`, for which the binding response (% of control) was 97%.

Consider `CCN1CCN(c2nc(Nc3cc(OC)ccc3OC)nc(Nc3cc(OC)ccc3OC)n2)CC1`, for which the binding response (% of control) was 37% [inhibitor] (active). As to `CC(=O)Nc1cccc(OCC(=O)/C=C2\N(C)c3ccccc3C2(C)C)c1`, the binding response (% of control) is 62% [inhibitor] (active). As for `Clc1cccc(Cl)c1OCCOCCNCc1ccccc1`, the binding response (% of control) is 102%.

With `COC(=O)CCc1sc(Nc2ccc(Br)cc2)nc1-c1ccc(OC)cc1`, the binding response (% of control) is 136% (active). In the case of `Cc1[nH][nH]c(=O)c1C(c1ccc2c(c1)OCO2)c1c(C)[nH][nH]c1=O` it was 102%; in that of `COc1cccc(C(C(=O)NC2CCCC2)N(C(=O)c2ccco2)c2cccc(C(C)=O)c2)c1OC` (stereo not drawn), 98%; in that of `C=C(C)C1CC=C(C)/C(=N\NC(=O)CNc2ccccc2OC)C1` (stereo not drawn), 128% (active). Consider `CC(C)CNC(=O)C(=O)NCc1ccccc1`, for which the binding response (% of control) was 96%. In the case of `COC(=O)C1=CN(Cc2ccc(OC)cc2)C=C(C(=O)OC)C1c1ccc(O)c(OC)c1` it was 104%.
